Results taken from ChEMBL document CHEMBL1157539, “Thousands of chemical starting points for antimalarial lead identification” (Nature, 2010).
Where “and” joins values, the source holds several entries; their conditions need not be identical. Equal entries are not always repeated.

system: Plasmodium falciparum; experiment: GSK_TCMDC: Inhibition of Plasmodium falciparum 3D7 in whole red blood cells, using parasite LDH activity as an index of growth. Test compounds present at 2uM; type: functional

`Cc1[nH]c2ccccc2c1C1=CCN(CCN2CCCc3c(Br)cccc3C2=O)CC1` and `COc1ccc(C(=O)C2CC2CN2CC=C(c3c[nH]c4ccccc34)CC2)cc1` (centres undefined) are the same in Inhibition: 95% for the first, 95% for the second.

`Cl.Fc1ccc2[nH]cc(CCN3CCC(CNCc4ccccc4)CC3)c2c1` and `O=C(NCCC1CCN(CCc2c[nH]c3ccccc23)CC1)Nc1ccc(Cl)c(Cl)c1` are the same in Inhibition: 100% for the first, 100% for the second.

Compared with `CN(c1cc(NC(=O)c2cccs2)ccn1)C1CCN(Cc2cccc(C#N)c2)CC1.O=C(O)C(F)(F)F`, `CC(=O)N(Cc1ccccc1-c1cccc(CNCCc2ccccc2)c1)C1CCN(Cc2ccccc2)CC1.O=C(O)C(F)(F)F` is lower in Inhibition: 90% for the first, 89% for the second.

Going from `CCCCC/C=C/C(=O)NC1CCC(CN2CCC(c3c[nH]c4ccccc34)CC2)CC1` (centres undefined) to `O=C(/C=C/c1cccs1)NC1CCC(CN2CCC(c3c[nH]c4ccccc34)CC2)CC1` (centres undefined), the Inhibition falls from 87% to 82%.

First: CN(C)CCC(=O)c1ccccc1.Cl
Second: CCN(Cc1ccccc1)CC(O)c1ccc(Cl)c(Cl)c1.Cl (centres undefined)
The Inhibition of the first is higher: 100% for the first, 96% for the second.

First: CC(=O)C1(c2ccccc2)CCN(CCC2(c3ccc(Cl)c(Cl)c3)CN(C(=O)C3CCCC3)CCO2)CC1 (centres undefined)
Second: CC(=O)C1(c2ccccc2)CCN(CCC2(c3ccc(Cl)c(Cl)c3)CN(C(=O)C3CCCCC3)CCO2)CC1 (centres undefined)
The Inhibition of the first is lower: 88% for the first, 100% for the second.

First: CN(CC(=O)N1CCN(S(=O)(=O)c2cccc(Cl)c2)CC1CN1CCCC1)c1ccc(Cl)c(Cl)c1 (centres undefined)
Second: O=C(/C=C/c1ccc(Cl)c(Cl)c1)N1CCC2CC(N3CCC(c4c[nH]c5ccccc45)CC3)CCC2C1 (centres undefined)
The Inhibition of the first is lower: 89% for the first, 100% for the second.

Compared with `COc1ccc(O)c(CN2CCN(c3cc(C)ccc3C)CC2)c1`, `CC[C@H]1CN2CC[C@H]1C[C@H]2[C@H](O)c1cc(-c2cccc(Cl)c2)nc2ccc(OC)cc12.Cl` is higher in Inhibition: 90% for the first, 98% for the second.

`COc1ccc(C=CC(=O)NC2CCC(CN3CCC(c4c[nH]c5ccccc45)CC3)CC2)cc1OC` (centres undefined) and `O=C(/C=C/c1ccc([N+](=O)[O-])cc1)NC1CCC(CN2CCC(c3c[nH]c4ccccc34)CC2)CC1` (centres undefined) are the same in Inhibition: 100% for the first, 100% for the second.

Going from `O=c1n[n+](C2CCCCC2)[n-]o1` to `CC[C@H]1CN2CC[C@H]1C[C@H]2[C@H](O)c1cc(N2CCCC(CO)C2)nc2ccc(OC)cc12` (some centres undefined), the Inhibition rises from 91% to 100%.

`CCOC(C(=O)OCC1CCCN1C)(c1ccccc1)c1ccccc1` (centres undefined) and `COc1cccc(C2(NC[C@@H](O)[C@H](Cc3ccccc3)NC(=O)c3ccccc3)CCCCC2)c1` are the same in Inhibition: 97% for the first, 97% for the second.

Going from `C=CCOc1ccccc1CNCC(O)c1cccc(C(F)(F)F)c1` (centres undefined) to `CC(Cc1ccc(OCc2ccccc2)c(Cl)c1)NCC(O)c1cccc(C(F)(F)F)c1` (centres undefined), the Inhibition falls from 99% to 97%.

`O=C(/C=C/c1ccc(Cl)c(Cl)c1)NCc1ccc(CN2CCC(c3c[nH]c4ccccc34)CC2)cc1` and `O=C(NC1CCC(CN2CCC(c3c[nH]c4ccccc34)CC2)CC1)c1ccc(-c2cc(C(F)(F)F)ccc2Cl)o1` (centres undefined) are the same in Inhibition: 100% for the first, 100% for the second.

`CC[C@H]1CN2CC[C@H]1C[C@@H]2[C@@H](O)c1ccnc2ccccc12` and `CC[C@H]1CN2CC[C@H]1C[C@H]2[C@H](O)c1cc(-c2ccc(Cl)c(Cl)c2)nc2ccc(OC)cc12.Cl` are the same in Inhibition: 98% for the first, 98% for the second.

Going from `COC(=O)c1ccc(C[C@@H](C)NC[C@H](O)c2cccc(C(F)(F)F)c2)cc1.Cl` to `Br.COC(=O)C(C)(C)c1ccc(CC(C)NCC(O)c2cccc(C(F)(F)F)c2)cc1` (centres undefined), the Inhibition rises from 97% to 99%.

`CC(C)(C)c1ccc(Cn2nc(C(=O)N3CCN(C(=O)C4CCCO4)CC3)c3ccccc32)cc1` (centres undefined) and `CCCc1c(C(=O)NC2CCC(CN3CCC(c4c[nH]c5ccccc45)CC3)CC2)cnn1-c1ccc(Cl)cc1` (centres undefined) are the same in Inhibition: 90% for the first, 90% for the second.

`Brc1cnc(NC2=NCCN2)c(Br)c1.Cl` and `CC[C@H]1CN2CC[C@H]1C[C@H]2[C@H](O)c1cc(/C=C/c2ccc(F)cc2)nc2ccc(OC)cc12.Cl` are the same in Inhibition: 99% for the first, 99% for the second.

`O=C(NC1CCC(CN2CCC(c3c[nH]c4ccccc34)CC2)CC1)c1cc(-c2ccccc2Cl)oc1C(F)(F)F` (centres undefined) and `C=C[C@H]1CN2CC[C@H]1C[C@H]2[C@H](O)c1cc(-c2ccc(Cl)cc2)nc2ccc(OC)cc12.Cl` are the same in Inhibition: 99% for the first, 99% for the second.

Going from `Cc1ccc(CC(C)NC[C@H](O)c2cccc(Cl)c2)cc1` (some centres undefined) to `CC(Cc1ccc(NC(=O)CCCc2ccccc2)cc1)NCCc1cccc(Cl)c1.Cl` (centres undefined), the Inhibition rises from 93% to 94%.

`Cc1c(C)c2c(c(C)c1O)CC[C@](C)(C(=O)NC1CCC(CN3CCC(c4c[nH]c5ccccc45)CC3)CC1)O2` (some centres undefined) was tested, and the Inhibition was 96% and 85%.
